In the supplement of paper PMC8728848:
This excerpt belongs to a sample that is enriched for the strongest signals.

How the values were obtained:
Experiment in all cases: glycan array binding signal (z-score within array); higher = stronger binding
Conditions in all cases: glycan notation: IUPAC condensed, linker removed
[1] = target: Fuc(a1-2)Gal(b1-4)GlcNAc6S
Outline: (§1)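 The binding signal is a Z-score computed within each array and averaged over linkers. Arrays of the same protein sequence at different concentrations or buffers were also averaged together. Data originate from 3228 arrays in the Consortium for Functional Glycomics database, kept only where the protein sequence was available.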

[2] = target: Fuc(a1-2)Gal(b1-4)[Fuc(a1-3)]GlcNAc
Outline: as §1

[3] = target: Fuc(a1-2)Gal6S(b1-4)GlcNAc
Outline: as §1

[4] = target: Fuc(a1-2)[Gal(a1-3)]Gal(b1-3)GlcNAc
Outline: as §1

[5] = target: Fuc(a1-2)[GalNAc(a1-3)]Gal
Outline: as §1

[6] = target: Gal(a1-3)Gal(b1-4)[Fuc(a1-3)]GlcNAc
Outline: as §1

Gal(b1-2)Gal = target: Gal(b1-2)Gal
Outline: as §1

[7] = target: Gal(b1-3)GalNAc(b1-3)Gal(a1-4)Gal(b1-4)Glc
Outline: as §1

[8] = target: Gal(b1-3)[Fuc(a1-4)]GlcNAc(b1-3)Gal(b1-3)[Fuc(a1-4)]GlcNAc
Outline: as §1

[9] = target: Gal(b1-4)GalNAc(b1-3)[Fuc(a1-2)]Gal(b1-4)GlcNAc
Outline: as §1

[10] = target: Gal(b1-4)GlcNAc(a1-6)Gal(b1-4)GlcNAc
Outline: as §1

[11] = target: Gal(b1-4)GlcNAc(b1-3)[Gal(b1-4)GlcNAc(b1-6)]Gal(b1-4)GlcNAc
Outline: as §1

[12] = target: Gal(b1-4)GlcNAc(b1-3)[GlcNAc(b1-6)]Gal(b1-4)GlcNAc
Outline: as §1

[13] = target: Gal(b1-4)GlcNAc(b1-6)[Gal(b1-3)]GalNAc
Outline: as §1

GalNAc(b1-3)Gal = target: GalNAc(b1-3)Gal
Outline: as §1

[14] = target: GalNAc(b1-3)Gal(a1-4)Gal(b1-4)GlcNAc
Outline: as §1

GlcA(b1-6)Gal = target: GlcA(b1-6)Gal
Outline: as §1

GlcNAc(b1-3)Gal(b1-4)Glc = target: GlcNAc(b1-3)Gal(b1-4)Glc
Outline: as §1

[15] = target: GlcNAc(b1-4)GlcNAc(b1-4)GlcNAc(b1-4)GlcNAc(b1-4)GlcNAc
Outline: as §1

[16] = target: GlcNAc(b1-6)Gal(b1-4)GlcNAc
Outline: as §1

[17] = target: Man(a1-2)Man(a1-3)[Man(a1-2)Man(a1-6)]Man(a1-6)[Man(a1-2)Man(a1-2)Man(a1-3)]Man
Outline: as §1

[18] = target: Neu5Ac(a2-3)Gal(b1-3)[Fuc(a1-4)]GlcNAc(b1-3)Gal(b1-4)[Fuc(a1-3)]GlcNAc
Outline: as §1

[19] = target: Neu5Ac(a2-3)Gal(b1-4)GlcNAc(b1-2)Man(a1-3)[Neu5Ac(a2-6)Gal(b1-4)GlcNAc(b1-2)Man(a1-6)]Man(b1-4)GlcNAc(b1-4)GlcNAc
Outline: as §1

[20] = target: Neu5Ac(a2-3)GalNAc(b1-4)GlcNAc
Outline: as §1

Neu5Ac(a2-6)Gal = target: Neu5Ac(a2-6)Gal
Outline: as §1

[21] = target: Neu5Ac(a2-6)Gal(b1-4)GlcNAc6S
Outline: as §1

[22] = target: Neu5Ac(a2-8)Neu5Ac(a2-8)Neu5Ac(a2-3)Gal(b1-4)Glc
Outline: as §1

[23] = target: Neu5Ac9Ac(a2-6)Gal(b1-4)GlcNAc
Outline: as §1

[24] = target: Neu5Gc(a2-3)Gal(b1-4)GlcNAc
Outline: as §1

B1: GH95CBM (Clostridium perfringens) (protein)
chain: EKVAVETSVYLSELEWKSASTGYGEIQKDASCDGNTITLKGENGEKVSYDKGIGTHAHSEIVYSLEGLDYYDYFETFVGVDQEMAGTVASISFEVYLDNEKVFDSGLMTGDTTQKHVKVPIAGKNTLKLVVKDGGDSIGSDHGSFGDAKLT
- glycan array binding signal (z-score) [1]: -0.334
- glycan array binding signal (z-score) [2]: -0.325
- glycan array binding signal (z-score) [3]: -0.296
- glycan array binding signal (z-score) [4]: -0.321
- glycan array binding signal (z-score) [5]: -0.291
- glycan array binding signal (z-score) [6]: 4.88
- glycan array binding signal (z-score) (Gal(b1-2)Gal): 2.38
- glycan array binding signal (z-score) [7]: 4.91
- glycan array binding signal (z-score) [8]: -0.312
- glycan array binding signal (z-score) [9]: 4.18
- glycan array binding signal (z-score) [10]: -0.283
- glycan array binding signal (z-score) [11]: -0.311
- glycan array binding signal (z-score) [12]: -0.326
- glycan array binding signal (z-score) [13]: 3.34
- glycan array binding signal (z-score) (GalNAc(b1-3)Gal): 3.84
- glycan array binding signal (z-score) [14]: 6.95
- glycan array binding signal (z-score) (GlcA(b1-6)Gal): -0.227
- glycan array binding signal (z-score) (GlcNAc(b1-3)Gal(b1-4)Glc): -0.347
- glycan array binding signal (z-score) [15]: -0.133
- glycan array binding signal (z-score) [16]: -0.319
- glycan array binding signal (z-score) [17]: 1.43
- glycan array binding signal (z-score) [18]: -0.265
- glycan array binding signal (z-score) [19]: -0.357
- glycan array binding signal (z-score) [20]: -0.362
- glycan array binding signal (z-score) (Neu5Ac(a2-6)Gal): -0.355
- glycan array binding signal (z-score) [21]: -0.298
- glycan array binding signal (z-score) [22]: -0.343
- glycan array binding signal (z-score) [23]: -0.367
- glycan array binding signal (z-score) [24]: -0.34
